Many of the other results were omitted from the sample, so hits are more common in it than they were.
Dicer inh – inhibitors of human Dicer processing of pre-microRNA | Q9UPY3 | cat-ELCCA pre-miR-21 Dicer processing, chemiluminescence; stronger effect = higher value | z-score at 25 µM | hit rate 6% among 47,000; in the data active = z-score above about 3, passing the limit was not always enough;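 also: plate controls were vehicle for no effect and no enzyme for full effect; higher signal means more uncleaved substrate so more Dicer inhibition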
Active calls of the source: *.

O=S(=O)(c1cc(C(F)(F)F)cc(C(F)(F)F)c1)c1cccc(S(=O)(=O)N2CCOCC2)c1 was read as Dicer inh -0.63.
For Cc1ccc(C2c3c(oc4ccccc4c3=O)C(=O)N2c2nnc(C(C)C)s2)cc1 (stereo not drawn) the results were Dicer inh -0.21.
`COc1ccccc1CNc1nc2ccccc2n1C` gave Dicer inh 3.8*.
For COC(=O)COc1ccc2c(=O)c(Oc3cc(C)cc(C)c3)c(C(F)(F)F)oc2c1 the results were Dicer inh -0.48.
`CC1CN(C2=NCCN2S(=O)(=O)c2cc(C(F)(F)F)cc(C(F)(F)F)c2)CC(C)O1` (stereo not drawn) gave Dicer inh 1.
`CCOc1ccc(-n2nc3cc(C)c(N)cc3n2)cc1` gave Dicer inh 4.6*.
Cc1ccc(Nc2nc3ccccc3s2)c(C)c1 was read as Dicer inh 0.88.
Screening O=S(=O)(NC1CCN(Cc2ccccc2)CC1)c1cc(Cl)c(Cl)cc1Cl returned Dicer inh -1.3.
Screening CCN(CC)CCNc1ncnc2c1sc1nc3c(cc12)COC(C)(C)C3 returned Dicer inh 0.98.
Cc1ccc(C2C3=C(CC(C)(C)CC3=O)NC3=C2C(=O)CC(C)(C)C3)cc1 was read as Dicer inh 4.6*.
Cc1cc(C)c2c(n1)sc1c(=O)n(/N=C/c3ccccc3)c(C)nc12 was read as Dicer inh -0.57.
Screening COc1ccc(OC)c(NC(=S)NCCO)c1 returned Dicer inh 2.5.
Screening Cc1nnc(SCC(=O)Nc2nsc(-c3ccc(C(C)(C)C)cc3)n2)s1 returned Dicer inh 1.8.
Screening Cc1ccc(Nc2nc3ccccc3s2)cc1Cl returned Dicer inh 0.74.
O=C(Oc1cccc2cccnc12)c1ccc2c(c1)-c1ccccc1C2=O was read as Dicer inh -0.05.
`COC(=O)c1cc(Cl)ccc1Oc1ccc([N+](=O)[O-])c(Oc2ccc(Cl)cc2C(=O)OC)n1` gave Dicer inh -0.75.
For CCOC(=O)Cn1c(C)nc2ccccc21 the results were Dicer inh 4.7*.
For COC(=O)Cn1c(CCS(=O)(=O)c2ccc(Br)cc2)nc2ccccc21 the results were Dicer inh -1.1.
Screening COC(=O)c1sc(N2C(=O)c3oc4ccccc4c(=O)c3C2c2cccc(Cl)c2)nc1C (stereo not drawn) returned Dicer inh 1.8.
Screening CCN(CC)C(=O)Nc1ccc(OC)cc1 returned Dicer inh 0.09.
CNc1oc(-c2ccc(F)cc2)nc1C#N was read as Dicer inh -0.55.
CCOC(=O)c1c(N/N=C/c2ccc(O)cc2)n[nH]c1C was read as Dicer inh 0.23.
Screening O=c1[nH][nH]c(=S)n1-c1ccc2c(c1)OCCO2 returned Dicer inh -1.1.
Cc1nc(N2CCN(c3ccccc3)CC2)nc2c1C(=O)CC(C)C2 (stereo not drawn) was read as Dicer inh 0.21.
O=C(Nc1n[nH]c(-c2ccccc2)c1Br)c1ccccc1Cl was read as Dicer inh -0.85.
For O=C1C2ON(c3ccccc3)C(c3ccco3)C2C(=O)N1c1ccccc1 (stereo not drawn) the results were Dicer inh 3.5*.
Screening O=C(Cn1cc(C(=O)c2ccco2)c2ccccc21)NCc1ccco1 returned Dicer inh -1.1.
For Cc1ccc(-c2n[nH]c(S(C)(=O)=O)c2C#N)cc1 the results were Dicer inh -2.1.
Screening CC(=O)c1cc([N+](=O)[O-])c(Nc2ccc(Cl)cc2)s1 returned Dicer inh 4.8*.
Screening Nc1cccc2c(-c3ccccc3)ccnc12 returned Dicer inh -0.42.
Cc1cc(Cc2ccc(Cl)cc2)c(=O)[nH]n1 was read as Dicer inh -0.59.
Screening O=C(/C=C/c1cc([N+](=O)[O-])ccc1Sc1ccc(C(F)(F)F)cn1)Nc1ccc(Cl)cc1 returned Dicer inh 0.38.
`CC1CCC(=O)C(C(CC(=O)c2ccccc2)c2ccc3c(c2)OCO3)C1` (stereo not drawn) gave Dicer inh 2.9.
Screening O=C(CC1SC(=Nc2ccc(O)cc2)NC1=O)Nc1ccc(Br)cc1 (stereo not drawn) returned Dicer inh 3.8*.
CCOC(=O)Cc1nc2ccccc2o1 was read as Dicer inh 2.
Screening Cc1ccc(/C(O)=C2\C(=O)C(=O)N(c3nnc(C)s3)C2c2ccc(Cl)cc2)cc1 (stereo not drawn) returned Dicer inh 0.89.
CCCn1c(NCc2cccs2)nc2ccccc21 was read as Dicer inh 3.1*.
COc1ccccc1N1C(=O)C2C3c4ccccc4C(c4ccccc43)C2C1=O (stereo not drawn) was read as Dicer inh -0.08.
Screening Nc1cccc(-c2nc3ccccc3o2)c1 returned Dicer inh 0.17.
Screening CC1(C)C=C(c2ccc(O)cc2)CC(C)(C)N1 returned Dicer inh 19.
Screening COc1ccc(-c2nnc(SCc3ccc(C)cc3)o2)c(OC)c1 returned Dicer inh 0.32.
CCN(CC)c1ccc2c(c1)OC(N)=C(C#N)C2c1ccc(F)cc1 (stereo not drawn) was read as Dicer inh 0.28.
Screening CCOC(=O)C1=C(O)C(=O)N(Cc2ccco2)C1 returned Dicer inh -0.46.
For CCOc1nc(C)ccc1-c1noc(-c2cc(OC)cc(OC)c2)n1 the results were Dicer inh -0.35.
Screening CC(C)c1nc2sc3c(NCC4CCCO4)ncnc3c2c2c1COC(C)(C)C2 (stereo not drawn) returned Dicer inh 0.44.
CCOC(=O)c1cc(C)ccc1NC(=S)Nc1cccc(Cl)c1 was read as Dicer inh -5.3.
For CCCSc1nnc2c(n1)OC(/C=C/c1ccc([N+](=O)[O-])o1)Nc1ccccc1-2 (stereo not drawn) the results were Dicer inh 3.5*.
Screening CCOc1cc(C2C(C(=O)OC)=C(C)NC3=C2C(=O)CC(c2ccccc2)C3)cc(Cl)c1O (stereo not drawn) returned Dicer inh 3.7*.
`O=C(NC(=O)c1c(Cl)cccc1Cl)ON(Cc1ccc(Cl)cc1)Cc1ccc(Cl)cc1` gave Dicer inh 2.6.
For O=C(Nc1nnc(SCCN2C(=O)c3ccccc3S2(=O)=O)s1)c1ccccc1 the results were Dicer inh 3.5*.
`Cc1ccc(C)n1-c1cc([N+](=O)[O-])ccc1N1CCN(S(=O)(=O)c2cn(C)cn2)CC1` gave Dicer inh 4.8*.
`CC1=C(C(=O)Nn2cnc3cccc(F)c3c2=N)Sc2ccccc2N1` gave Dicer inh -8.
`CCO/C=C1/SC(=S)N(c2cc(OC)cc(C(F)(F)F)c2)C1=O` gave Dicer inh -2.2.
Screening CC1N=C(SCc2ccc(Cl)cc2)N2C(C)N=C(SCc3ccc(Cl)cc3)N12 (stereo not drawn) returned Dicer inh -0.11.
Screening COCCNC1CC(=O)N(c2ccccc2)C1=O (stereo not drawn) returned Dicer inh -1.4.
For O=C(CCc1nc(-c2ccc(Cl)cc2)no1)NNC(=S)NCCc1ccccc1 the results were Dicer inh -0.17.
C1=Cn2nc(/C=C/c3c[nH]c4ccccc34)nc2-c2ccccc2O1 was read as Dicer inh 4.2*.
Screening Cc1ccc2oc(-c3ccc(Br)cc3)cc(=O)c2c1 returned Dicer inh 0.77.
Screening CCOC(=O)C12C(=O)OC(C)(C)C1C2(CC)C(=O)c1ccc(Br)cc1 (stereo not drawn) returned Dicer inh 2.4.
Cc1cc2oc(=O)sc2cc1NS(=O)(=O)c1cccc2cccnc12 was read as Dicer inh -3.6.
`O=C(Cn1cnc2c(cnn2-c2ccccc2)c1=O)c1ccc(Cl)cc1` gave Dicer inh -0.65.
For FC(F)(F)c1cccc(NC(=S)Nc2ccccc2C(F)(F)F)c1 the results were Dicer inh -0.33.
`CSC(SC)=C(C#N)C(=O)c1cccc(C(F)(F)F)c1` gave Dicer inh 5.1*.
CCOC(=O)c1c(C)n(-c2ccccc2)c2ccc(O)cc12 was read as Dicer inh 1.5.
Screening Cc1cc(C)n2nc(Sc3ccc(C(F)(F)F)cc3[N+](=O)[O-])nc2n1 returned Dicer inh -0.07.
For CCOC(=O)COc1nc(-c2cccs2)cc(C(F)(F)F)n1 the results were Dicer inh 0.79.
Screening CCOC(=O)C1(C(F)(F)F)N=C(c2cccc(C)c2)OC(N(C)C)=N1 (stereo not drawn) returned Dicer inh -0.46.
